Screen size: about 53,000 sequences; about 3,700 (7%) were called active. The entries come from a sample that favours actives as a whole. A number with no mark means an inactive call.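 Rule for the calls: active = gene knockdowns whose robust z-score for IL-1 alpha signal is at least 2 or at most -2, so actives lie on both sides; inactive = the rest.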

This experiment can be described thus: Components of the Cytosolic LPS Sensing Pathway: Gene Identification via Genome-wide siRNA Screen.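 Note: robust z of the log signal after scaling to non-targeting control siRNA wells of the plate.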 The note with it: RAW264.7 macrophages, IL-1a HTRF, actives lie on both sides, screened at 100 nM (by protocol), cells primed 5 h with Pam3CSK4 first. The method in brief: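 RAW264.7; siRNA 100 nM final, RNAiMAX, 48h 37 degrees C; Pam3CSK4 5 h; LipidA + TransIT-TKO 24 h; IL-1a HTRF; CellTiter-Glo viability; robust z vs negative-control median.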
In general terms: In TR-FRET formats the signal depends on donor and acceptor labels being close together.
For GGUUCUGUAAAUUCAACUATT against Zfp593, the z-score is 0.706. Take GUUUGAUGAUCACUGGGUCTT against Aqp2: the z-score is 1.6. Consider GGACUACAUGGAUGCCAUGTT against Prkrip1, for which the z-score was 0.482. To GGAAGAAAUGCAUAAUGCATT against Mesd belongs 0.236; to GGUCACUGUUAGUUAUUAATT against Tcerg1l, 0.954. As for GGUGUAACACUCAUUUAUCTT against Ifitm3, the figure is 2.88 (active); as for GGAUGAUCAAGACAAGCAGTT against Nobox, -0.763; as for GCUCAUUGCACUAAAAGACTT against Tnnt1, -1.92. To GGAAGAAAAUCUUGAAGCATT against Ddx51 belongs -0.232. GGAGAUGAUUUCCUACUUCTT against Rasgrp2: the z-score was 3.47 (active). For GACCACACUCAUCCAGGCUTT against Gtpbp6, the z-score is 0.817. For the sequence CCUUACCACUUGAAGAUGGTT against Ephx1, the z-score is -1.2. As to CCCUGGACUAAGGAUCACCTT against Cops5, the z-score was -1.2. As for GGAAACCAUCAUGAAGAAATT against Siae, the figure is -0.127; as for GCCUGGUUACAGCAUUAACTT against Rimkla, -1.75; as for GCUAAAAUAUUAGGGAAGCTT against Timm29, 0.429.

As to CGGUACAAAUGAUUUCUGATT against Pcolce2, the z-score was 2.04 (active). Consider GGAAAGAGUGUGCAAACUCTT against Ly6d, for which the z-score is 0.0731.

As to GGAACAUAUGCAGAAUUUATT against Adgrb3, the z-score was 0.509.

With GGUUUAGAAUGCAUAACAGTT against Dzank1, the z-score is -0.217.

Take GCCAUGUGCACUGAAUAUATT against Gfral: the z-score is -1.87. As for GGUUGGAUUAUUAGGAAUUTT against Dnah5, the figure is 0.0387; as for CCAUCCUCCUACUCGUUAGTT against Vmn1r233, 2.03 (active); as for GGAUUUGGAGCAGGUGGAUTT against Avpr1b, -0.97. As for GGGCUGAUAAUGUUAGCUCTT against Olfr161, the figure is 0.48. Take GGUCAUUAUUGUCAUCUACTT against Tmem9: the z-score is -0.323. As for CCUCCUGACCUUAAUCUUGTT against P2rx1, the figure is 0.507; as for GCCCUCGGACUGAAAACAATT against Chrm5, -0.227; as for GGCAUUAAUAUGUCUGACUTT against Tada1, -0.0627. As to GGAUUUCUUCCAGAAGAUGTT against Grhpr, the z-score was -1.54.

Consider GGUCCACCUCAACAAGCUATT against Zfp536, for which the z-score is 2.57 (active). To CGUACUCUUUCUUUAAUCCTT against Umod belongs -0.622; to GCCUUAGGGAGUGUUAAAATT against Spink8, -0.304.

Consider CGAUUACUGAACACUAUAUTT against Metap1, for which the z-score was 1.94. As for GGUUGUUGGAAAAGAUGAATT against Ids, the figure is -1.55; as for CCUGUAGGGCUUUUUGAAATT against Mex3a, 0.843; as for GGAGAAGGUCGAAAAGCCUTT against Rybp, -2.01 (active). On to CGUGACUAUUCUGAUAAGUTT against Arl15, for which the z-score was 0.134. For GGAAGUGGAAGUUCUGAAGTT against Tsc22d1, the z-score is -0.886. On to GGAGAAGCAUUAUUUUGAATT against Myb, for which the z-score was 0.798. To “GGAAGUGGUCCACCUGAUCTT against Mms19” belongs -0.324. GGUUUCCAUGGUAACGUGGTT against Tns1: the z-score was 2.24 (active). To GCCUUUAAUCAACCCAAGATT against Scd1 belongs -0.728; to GGCUGAAAGAUUGUAUUGATT against Rwdd2b, -0.601; to GGAGAUCUCACCGACAUUGTT against Cpt1c, -1.22. To GGGUCAGAACACGUACGAGTT against Gnaz belongs 1.06. To GGCAUUUCAUAGAGAGAAUTT against LTO1 belongs -2.21 (active); to GGGUUGAUCCCUUUGAUUCTT against Pld4, -0.268. As for GCAGCUUGCUUGAUUCAAGTT against Iqcb1, the z-score is 0.424.

As to GGAAGAACCCUGCUACAUCTT against Mrpl37, the z-score is 0.764.

Consider CCCACAUAAAUAAGUUGGUTT against Olfr996, for which the z-score was -1.02.

Turning to GGCUUCCUCAAGAACUUUCTT against Acly, the z-score was 0.0643. To CGAAAAAGGGCUUUUAACUTT against Ndufs1 belongs 0.757; to GCGUAACUACUACAUGAAUTT against Ano9, -2.33 (active). With GGAGAUGAAAUCUACAAAUTT against Igfbp1, the z-score is -0.592. For the sequence GGCAGAAACCCUUCUAUGUTT against Bmp8a, the z-score is -1.55. As for GGAAAGGAUAAAGUAUAUCTT against Aspm, the figure is -0.0167; as for GGACUUUGCCCUGGAUUCUTT against Cnot1, -0.216; as for GGAAAUGGCCUCCAUGAGATT against Krt14, 0.734. As for GCCAUAUCAACUCAGAUCATT against Ssh2, the figure is 5.04 (active); as for GGAGUAGCUGAAUCUGAAGTT against Atp5e, 1.57. As for GCUCAUGUAGGAUGUAUAUTT against Olfr146, the figure is -0.483; as for GGUUAGGCACAAAUAAGUUTT against B230206H07Rik, 1.08. Take GGGAUGUAUUAGUGAAAGGTT against Dmpk: the z-score was 0.368. For the sequence GCACUCACGAUCAUCUUUGTT against Has1, the z-score is -0.513. Take GGAGGCCAAAGGACUGAUCTT against Hectd4: the z-score was 1.56.

In the case of “GGUCUUAUGUAAGUGGUAUTT against Ociad1”, the z-score is -2.03 (active). As for GGAUACGAUUGAACGGCUGTT against Rac3, the figure is -0.566. As for GCCACGACCAUUCAGACUCTT against Lrrc42, the figure is 1.27; as for GGAAAAGAUAACUCAGACATT against Hrg, 0.727. To GGCUCAGACCUGGAUACAUTT against Oas1e belongs -2.31 (active); to GCUCUCGUAGACUGCUAUATT against Ppp1r14c, 2.13 (active).

Turning to GCUGCUGGAAACUAGACUGTT against Cyp2b13, the z-score is -1.71.

Turning to CCUCAUUGGUUUGACCCAGTT against Hsd17b6, the z-score is 0.172. Consider GGAUUUAAAUCACCUGUAATT against Tdpoz1, for which the z-score was -0.864. Take GGGAAAGUAAUUGAUAAACTT against Mtrr: the z-score is 0.59. As for CCUAAAUUUGAGGUAACCUTT against Zbtb21, the z-score is 0.571. As for GGAGCUUGAAAUUGUCAUUTT against Magoh, the figure is -3.51 (active). To GGACACAGCAAGAAGAUACTT against Wfdc12 belongs -1.79; to GGUUCCUCUUGUGAGUGCCTT against Gpr137b, -0.974; to GGUACACUGGUAUACGUAUTT against Samd9l, -1.45.

As to GGAGAAAUGUUGUUGUCUUTT against Kcng3, the z-score is -0.327. To CGGGUGCCGGAAAGUUUAUTT against Klf7 belongs 2.84 (active); to GGGAAGGAAGAAUUUAUUUTT against 6430571L13Rik, 1.24. As for CCAUCGUAUUUAACCACAUTT against Dtymk, the figure is 0.206; as for GCAAAUCCCAGCUCAAUGUTT against Zfp810, -1.65. As for GGGAAAUUAUUACCAAAAGTT against N4bp1, the figure is -0.83; as for GGCAGACAACUUCUACCAATT against Crim1, 2.52 (active); as for “CCUUUACACGUAAAAGAAGTT against Zfp445”, -0.194. On to GACCAUCUCCUUUACGGGCTT against Olfr71, for which the z-score was 0.133. As to GGAGGUGGUGUUUAUACCATT against Scrn2, the z-score is 0.728.

Turning to GGAAGGAGAAGAAAACAUATT against Gtf3c6, the z-score was -2.13 (active).

Turning to GGAAUACCAUGUUACAAUUTT against Reln, the z-score was 0.816. In the case of GGUCAGAAGAGUUUGCUAATT against Sgms2, the z-score is 0.552. In the case of GGAACUGCCUGAAAAAAUGTT against Dcn, the z-score is -2.76 (active). For the sequence GGACUUGAAGAUGUACCAGTT against Il12a, the z-score was 0.427. On to GUCUUCUCUGCCUGUCUGATT against Lce3c, for which the z-score is -0.0986.

In the case of CCAAUACUACAUAAUGUCUTT against Abcc12, the z-score was -0.354. To GCCAUGCCUUAAUCUUGGUTT against Cd300lf belongs 0.0466; to GGAUACAAGAAACCUUAAGTT against Os9, 1.09; to GCAUGUGUACCAUUUACCUTT against Prdx1, 1.87. As for GGUGUCCGUAAAUGGAGUGTT against A430033K04Rik, the figure is 0.809; as for GCAGAGCAUGCCUUACUGUTT against Eif4ebp1, 4.39 (active). Regarding GCACAAGCGAAGAAGUUUGTT against Ube2i, the z-score was -0.0933.

As to GCACUGUUCGUUUUUGUUUTT against Astn1, the z-score was 0.275.

Take GGAAAAUCUUGACUUCAUCTT against Cbwd1: the z-score was -0.316. As for GGCCGCCAUUUUGGCAAGATT against Fbxo27, the figure is 3.41 (active); as for GGUCAAUAUUGGCUUAUGUTT against Tmem42, -1.43.
